FBPA Giardia inh: inhibitors of Giardia lamblia fructose-1,6-bisphosphate aldolase | actives 0.71% (n = 290,000) | A8B2U2 | purified Giardia FBPA | Potency, µM (highest dose often 59.6 µM), usual class: inhibitors; further: nearly all actives have a fitted effect of over 55% in size
Target sequence (A8B2U2 whole entry, looked up): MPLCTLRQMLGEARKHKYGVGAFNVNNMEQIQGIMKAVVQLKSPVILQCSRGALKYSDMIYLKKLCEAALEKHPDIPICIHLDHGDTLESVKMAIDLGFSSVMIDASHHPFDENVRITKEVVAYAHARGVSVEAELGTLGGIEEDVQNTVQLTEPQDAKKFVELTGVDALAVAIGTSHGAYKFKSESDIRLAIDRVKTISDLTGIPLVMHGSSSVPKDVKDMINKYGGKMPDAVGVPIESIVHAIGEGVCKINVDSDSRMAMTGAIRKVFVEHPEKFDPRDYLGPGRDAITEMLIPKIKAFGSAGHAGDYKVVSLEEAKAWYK
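Giardia FBPA (40 nM reagent) was preincubated 10 min at RT with compound (up to 57.5 uM final), then substrate plus GAPDH/TPI/NAD/arsenate coupling system with diaphorase/resazurin was added; resorufin fluorescence (525/598 nm) was read after 20 min.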
Sm TGR block: S. mansoni TGR enzyme inhibition. Q962Y6. purified TGR, DTNB reduction, TNB absorbance 405 nm. Potency, µM (top dose mostly 114 µM), actives largely listed as inhibitors. actives 3% (n = 360,000). AID 485364; further: nearly all actives have a fitted effect of over 60% in size
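Kinetic colorimetric format: TGR-catalysed, NADPH-driven DTNB reduction monitored via TNB absorbance. Enzyme dispensed at 20 nM; compound exposure 15 min at room temperature before reaction start.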
AmpC detergent: inhibitors of E. coli AmpC beta-lactamase with detergent; AmpC hydrolysis of nitrocefin, absorbance 480 nm, 0.01% Triton; P00811; Potency, µM (series often up to 114 µM), hits mostly inhibitors; actives 0.041% (n = 370,000); further: nearly all actives have a fitted effect of over 25% in size
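20 mM phosphate pH 7.0 + 0.01% (detergent screen) or 0.0001% Triton X-100; 5.3 nM AmpC reagent; cpd preinc 15 min RT; nitrocefin (800 uM stock) to start; A480 q20 s × 4 min; Activity was normalised to no-enzyme and no-compound control wells.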
AmpC no deterg: AmpC beta-lactamase inhibition without detergent; P00811; AmpC nitrocefin hydrolysis, absorbance 480 nm, 0.0001% Triton; AID 485341; Potency, µM (top dose mostly 57.1 µM), usual class: inhibitors; actives 0.52% (n = 330,000); further: nearly all actives have a fitted effect of over 20% in size
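AmpC (5.3 nM in the dispensed reagent) in 20 mM phosphate pH 7.0 with 0.01% (detergent screen) or 0.0001% Triton X-100 was preincubated with compounds for 15 min at room temperature. Nitrocefin was then added from an 800 uM solution, and hydrolysis was followed at 480 nm.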
Large screens that a line does not name were inactive. Sampled rows, rich in hits. Any-hit rate of the full collection: about 3.6%. The call rests on the fitted dose curve; in most records, active means well fitted curve in the direction sought with a large enough effect; inconclusive means small, poorly fitted or top-dose-only effect, or another doubt; inactive means no such curve, though single readings can be large; an effect the other way counts as inactive or inconclusive.

CC(C)Oc1ccc(/C=N/NC(=O)c2nnn(-c3nonc3N)c2CN(C)c2ccccc2)cc1	none
COc1ccc(-c2cccc(NC(=O)c3ccco3)c2)nn1	AmpC no deterg inconclusive (no result: FBPA Giardia inh)
COC(=O)c1ccc(-c2csc(NC(=O)c3ccc(S(=O)(=O)N4CCc5ccccc5C4)cc3)n2)cc1	none
O=C(NCc1ccccc1)NC(=O)c1ccccc1F	none
COc1ccccc1C(=O)NCCC(=O)N(Cc1ccco1)Cc1cccs1	Sm TGR block inconclusive (no result: FBPA Giardia inh)
COc1cccc(C(=O)NC23CC4CC(CC(C4)C2)C3)c1	none
O=C(NC(c1ccc(Cl)cc1)c1cc(Cl)c2cccnc2c1O)c1cccnc1 (stereo not given)	none
CCOc1ccccc1NC(=O)c1c(NCc2sccc2C)sc2c1CCCCC2	Sm TGR block 40µM (no result: FBPA Giardia inh, AmpC no deterg)
CC(OC(=O)c1cc(O)c2ccccc2c1O)C(=O)Nc1ccc(C(N)=O)cc1 (stereo not given)	Sm TGR block 22.4µM, AmpC detergent inconclusive (no result: FBPA Giardia inh)
CCOC(=O)N1CCC(NC(=O)Cn2cc3c(n2)CCC(C)C3)CC1 (stereo not given)	none
Brc1ccc(CSc2nnc(-c3ccccn3)n2Cc2ccco2)cc1	Sm TGR block 40µM
COc1nccnc1NS(=O)(=O)c1ccc(NC(=S)NC(=O)c2cccc(F)c2)cc1	Sm TGR block 45µM
COc1cccc(CN(C)C(=O)c2ccc(Oc3ccccc3)cc2)c1OC	none
CC(C)(C)c1ccc(C(=O)Nc2ccc(Cl)cc2C(=O)c2ccccc2)cc1	none (no result: FBPA Giardia inh, AmpC no deterg)
CCOC(=O)c1ccc(N2CSC3=C(C#N)C(c4ccc(OC)cc4OC)CC(=O)N3C2)cc1 (stereo not given)	FBPA Giardia inh inconclusive, Sm TGR block inconclusive, AmpC detergent inconclusive
Cc1ccc([C@@H]2CC=C(C(=O)O)[C@H](c3ccc(Cl)cc3)N2S(=O)(=O)c2ccccc2C)cc1	none (no result: FBPA Giardia inh, Sm TGR block, AmpC detergent)
CCOC(=O)N1CCN(c2cc(NCCC(=O)O)c3c4c(onc24)-c2ccccc2C3=O)CC1	FBPA Giardia inh 5.6µM, Sm TGR block inconclusive
COc1cccc(-c2cncnc2NC2CCNCC2)c1	none (no result: Sm TGR block, AmpC detergent, AmpC no deterg)
O=C(/C(=N\Nc1ccc([N+](=O)[O-])cc1)Sc1nnnn1-c1ccccc1)c1ccccc1	AmpC detergent inconclusive, AmpC no deterg inconclusive
O=C(COC(=O)c1ccc(S(=O)(=O)N2CCCC2)cc1)NCc1ccco1	Sm TGR block 39.8µM
CC(/C=N/NC(=O)Cc1cccn1C)=C\c1ccco1	Sm TGR block 25.1µM, AmpC no deterg inconclusive
CCCCc1ccc(NC(=O)c2cc3c(=O)n4ccccc4nc3s2)cc1	none (no result: FBPA Giardia inh, AmpC no deterg)
O=C(c1cc2nc(-c3ccco3)cc(C(F)(F)F)n2n1)N1CCCCCC1	Sm TGR block 35µM
CC(=O)c1cccc(OCc2cc(C(=O)N3C[C@@H](C)O[C@@H](C)C3)no2)c1	Sm TGR block 3.2µM
COc1ccc(COC2OC[C@]3(C)[C@H]4C5=C(CN3C(=O)OC(C)(C)C)[C@H](C)C(CO)C(CO)C5CC[C@@H]24)cc1 (stereo not given in full)	none (no result: Sm TGR block, AmpC detergent, AmpC no deterg)
Cc1c(Br)c(O)c(Br)c2sc(=O)oc12	FBPA Giardia inh inconclusive, Sm TGR block 2.82µM, AmpC no deterg 20µM
N#CC(C#N)=Cc1ccc(NC(=O)c2ccc(Br)cc2)cc1	Sm TGR block 2.51µM
Brc1cccc(-c2n[nH]c(-c3ccccc3)n2)c1	AmpC no deterg 8.9µM
COC(=O)c1ccccc1NC(=O)CCS(=O)(=O)c1ccc(Br)cc1	Sm TGR block 10µM
Fc1ccc(/C=C2\CCCC3=C2NC(=S)NC3c2ccc(F)cc2)cc1 (stereo not given)	Sm TGR block inconclusive, AmpC no deterg 14µM
O=C1NC(c2ccccc2)C(C(=O)c2cccs2)C(O)(C(F)(F)F)N1 (stereo not given)	Sm TGR block 31.6µM, AmpC detergent inconclusive
CC1CCc2nn(CC(=O)Nc3ccc(F)cc3F)cc2C1 (stereo not given)	AmpC detergent inconclusive, AmpC no deterg 40µM
O=c1c2c3c(sc2n2cnnc2n1-c1ccccc1)N(Cc1ccccc1)CCC3	Sm TGR block 25µM, AmpC detergent inconclusive
CCCCn1c(N)c(N(CC)C(=O)CSCc2c(C)noc2C)c(=O)[nH]c1=O	AmpC detergent inconclusive
CCN(CC)c1ccc(S(=O)(=O)N2CCOCC2)cc1NC(=O)COC(=O)/C=C/c1ccc(C)o1	Sm TGR block 31.6µM, AmpC detergent inconclusive (no result: FBPA Giardia inh)
COc1ccc(C(=O)c2cn(Cc3ccc(C)cc3)c3cc4c(cc3c2=O)OCO4)cc1	none (no result: FBPA Giardia inh, AmpC no deterg)
Cc1nnc(C)c2c(C)n(-c3ccccc3)c(C)c12	none

Screening data (PubChem BioAssay)
